According to PubChem BioAssay AID1159580 (chemical genetic matrix, 2015):
About 2,000 (36%) of roughly 5,500 compounds were called active. About 18% were inconclusive and are not listed. Cut-off read from the data, not from the text of the source: active = normalized growth mostly below about 0.91 (no sharp cut-off); inconclusive = no clear call, values can overlap the other calls; inactive = mostly above about 0.92. The list shows a part of the results.

Assay: chemical genetic growth profiling, strain panel (AID 1159580);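 note: tested at 20 µM; growth read once vehicle control cultures reached saturation at 30 °C; 1 = growth at the plate median or of vehicle wells; lower values mean less growth of the strain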
Settings: S. cerevisiae deletion strains, growth OD

Measured: normalized growth

CCC(=O)c1ccc2c(c1)N(CCCN(C)C)c1ccccc1S2
inactive: locus YAL040C, strain CLN3, hits give low values 0.997 | locus YCL061C, strain MRC1 (second series), hits give low values 1 | locus YDR150W, strain NUM1, hits give low values 1.01 | locus YDR363W, strain ESC2, hits give low values 1.02 | locus YER002W, strain NOP16, hits give low values 1.01 | locus YGR229C, strain SMI1, hits give low values 0.986 | locus YJR075W, strain HOC1, hits give low values 0.985 | locus YNL153C, strain GIM3, hits give low values 1.16 | locus YNL175C, strain NOP13, hits give low values 1.02 | locus YNL197C, strain WHI3, hits give low values 1.05 | locus YNL224C, strain SQS1, hits give low values 1.07 | locus YNL322C, strain KRE1, hits give low values 0.971 | locus YOR083W, strain WHI5 (second series), hits give low values 1 | locus YPL055C, strain LGE1, hits give low values 0.988
